Results reported in PubChem BioAssay AID504333 (National Center for Advancing Translational Sciences (NCATS), 2011).
In all, about 360,000 compounds went through this assay and about 16,000 (4.4%) were called active. Roughly 9% stayed inconclusive and do not appear here. The sample holds actives, similar compounds and a random draw of the others, so the mix is not that of the screen. Unmarked numbers belong to inactive results. Calls come from the whole dose curve; as a rule, active = well fitted inhibition curve with a large enough effect; inconclusive = small, poorly fitted or top-dose-only effect; inactive = no such curve, though single readings can be large or run the other way.

target: Bromodomain adjacent to zinc finger domain protein 2B (Homo sapiens) (UniProt Q9UIF8); experiment: qHTS Assay for Inhibitors of BAZ2B; conditions: AlphaScreen BAZ2B-H3K14Ac peptide displacement; series mostly up to 114 µM; activity change, negative = inhibition: at the top concentration; note: nearly all actives have a fitted effect of over 60% in size
Summary of the method: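 Compounds, titrated to a top concentration of 110 uM, were incubated 30 min at room temperature with preformed BAZ2B/acetyl-K14 H3 peptide complex (50 nM each). Proximity signal was measured by AlphaScreen after 20 min with beads.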
% is set by controls: 0 for no effect and ±100 for the full control effect; potency is the fitted concentration of half-maximal effect.

Bromodomain adjacent to zinc finger domain protein 2B (Homo sapiens), sequence (Q9UIF8 whole entry, looked up, the tested form may be a part): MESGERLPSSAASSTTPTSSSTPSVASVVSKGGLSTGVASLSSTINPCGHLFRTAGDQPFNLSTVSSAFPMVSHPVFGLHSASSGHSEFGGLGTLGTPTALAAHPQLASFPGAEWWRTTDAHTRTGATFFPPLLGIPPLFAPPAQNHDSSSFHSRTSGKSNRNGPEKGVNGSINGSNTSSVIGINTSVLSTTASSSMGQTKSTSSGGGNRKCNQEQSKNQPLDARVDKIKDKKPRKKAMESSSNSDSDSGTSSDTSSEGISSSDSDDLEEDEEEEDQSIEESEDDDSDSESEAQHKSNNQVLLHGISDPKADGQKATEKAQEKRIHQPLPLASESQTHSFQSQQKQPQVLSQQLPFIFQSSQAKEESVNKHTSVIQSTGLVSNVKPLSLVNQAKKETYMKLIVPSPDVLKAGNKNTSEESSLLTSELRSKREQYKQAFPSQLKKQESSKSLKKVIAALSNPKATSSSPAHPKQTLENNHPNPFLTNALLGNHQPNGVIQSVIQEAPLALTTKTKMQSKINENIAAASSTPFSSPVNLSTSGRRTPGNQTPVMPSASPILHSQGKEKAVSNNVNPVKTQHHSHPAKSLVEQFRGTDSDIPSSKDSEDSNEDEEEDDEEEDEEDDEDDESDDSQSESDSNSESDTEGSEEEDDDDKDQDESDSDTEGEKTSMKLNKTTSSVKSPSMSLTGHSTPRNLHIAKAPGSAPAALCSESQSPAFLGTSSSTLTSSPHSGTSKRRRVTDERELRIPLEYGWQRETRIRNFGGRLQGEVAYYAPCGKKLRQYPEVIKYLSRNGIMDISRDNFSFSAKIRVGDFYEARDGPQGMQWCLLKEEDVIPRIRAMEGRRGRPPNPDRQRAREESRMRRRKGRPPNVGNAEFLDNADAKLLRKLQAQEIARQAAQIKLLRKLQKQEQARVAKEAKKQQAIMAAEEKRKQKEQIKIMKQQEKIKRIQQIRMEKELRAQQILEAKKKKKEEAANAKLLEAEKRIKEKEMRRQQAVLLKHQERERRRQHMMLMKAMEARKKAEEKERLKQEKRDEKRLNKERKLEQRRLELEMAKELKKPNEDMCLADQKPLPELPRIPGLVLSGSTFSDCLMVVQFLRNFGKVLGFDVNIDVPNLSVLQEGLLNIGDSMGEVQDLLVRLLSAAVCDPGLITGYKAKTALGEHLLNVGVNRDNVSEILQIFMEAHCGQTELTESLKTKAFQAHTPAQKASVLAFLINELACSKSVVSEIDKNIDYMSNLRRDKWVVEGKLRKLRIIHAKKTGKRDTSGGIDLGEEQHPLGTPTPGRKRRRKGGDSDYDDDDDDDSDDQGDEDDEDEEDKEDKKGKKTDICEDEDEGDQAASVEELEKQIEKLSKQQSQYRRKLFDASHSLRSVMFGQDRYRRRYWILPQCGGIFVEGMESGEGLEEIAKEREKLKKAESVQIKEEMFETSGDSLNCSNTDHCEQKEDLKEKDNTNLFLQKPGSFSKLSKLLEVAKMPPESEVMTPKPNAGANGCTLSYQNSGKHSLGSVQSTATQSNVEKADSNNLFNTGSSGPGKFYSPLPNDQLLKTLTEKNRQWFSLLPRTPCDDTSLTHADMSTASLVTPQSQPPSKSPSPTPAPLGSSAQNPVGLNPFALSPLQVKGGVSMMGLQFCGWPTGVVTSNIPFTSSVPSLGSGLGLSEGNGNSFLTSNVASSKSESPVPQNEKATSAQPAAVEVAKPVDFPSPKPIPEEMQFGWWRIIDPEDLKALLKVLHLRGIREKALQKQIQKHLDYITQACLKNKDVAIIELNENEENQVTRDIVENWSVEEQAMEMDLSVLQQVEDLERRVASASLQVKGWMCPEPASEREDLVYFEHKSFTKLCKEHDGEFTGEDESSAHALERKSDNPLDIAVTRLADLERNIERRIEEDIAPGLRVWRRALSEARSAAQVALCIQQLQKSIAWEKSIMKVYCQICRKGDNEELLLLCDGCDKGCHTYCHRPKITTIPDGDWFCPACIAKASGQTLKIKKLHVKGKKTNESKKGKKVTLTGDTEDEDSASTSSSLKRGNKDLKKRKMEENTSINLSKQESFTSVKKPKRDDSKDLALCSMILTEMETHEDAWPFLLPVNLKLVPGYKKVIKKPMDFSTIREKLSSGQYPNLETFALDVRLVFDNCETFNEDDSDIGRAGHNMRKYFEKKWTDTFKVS

Compound	activity change, negative = inhibition	Potency
Cc1ccc(/C=N/NC(=O)C2=NNC(c3ccccc3)(c3ccccc3)C2)c(O)c1	-5.41%	
CN(Cc1ccccc1)c1ncnc2onc(-c3ccc(F)cc3)c12	35.9% [at 57.1 µM]	
COc1cccc(C(=O)N(Cc2cccc(Cl)c2)Cc2ccco2)c1	27%	
CCN(CC)c1ccc(NC(=O)Cn2nc3c(cc2=O)CCCC3)c(C)c1	-1.37%	
COc1ccc(-c2nnc(SCC(=O)Nc3ccccc3C)o2)cc1OC	-0.905%	
CCOc1ccccc1NC(=O)Cc1cccs1		50.1 µM (active)
O=C(CN1CCN(S(=O)(=O)c2ccc(F)cc2)CC1)Nc1ccccc1F	3.45%	
CC(C)c1ccc(NC(=O)C2CCN(c3nc(-c4ccc(C(C)C)cc4)no3)CC2)cc1	17.5%	
Oc1cccc(/C=N/Nc2ccc(Cl)nn2)c1O		8.91 µM (active)
CC(=O)c1sc(N/N=C\c2ccc(C)cc2)nc1C	-3.67%	
CCc1ccccc1NC(=O)c1sc2nc3c(cc2c1N)CN(Cc1ccccc1)CC3	-6.05%	
CC(=O)Nc1ccc(Nc2cc(C)nc(Nc3ccc(NC(C)=O)cc3)n2)cc1		56.2 µM (active)
CCc1ccc(CNC(=O)c2ccc(CS(=O)c3ccc(Br)cc3)o2)cc1 (stereo unspecified)	0.453%	
COc1ccccc1N1CCN(c2ncnc3onc(-c4ccc(F)cc4)c23)CC1	3.92% [at 57.1 µM]	
Cc1cc(C)c2nc(-c3ccco3)cc(C(=O)O)c2c1		39.8 µM (active)
CC(C)NC(=O)C1CCC(Cn2c(=O)c3sccc3n(Cc3ccc(F)cc3)c2=O)CC1 (stereo unspecified)	-5.59%	
COc1cc(/C=C(\C#N)c2nc3c(s2)CC(C)CC3)ccc1O (stereo unspecified)		50.1 µM (active)
CCCN(C(=O)Cn1ncc2c([nH]c3ccc(C)cc32)c1=O)c1ccccc1C	1.79% [at 57.1 µM]	
O=C(Nc1ccccc1-c1ccccc1)c1ccccc1[N+](=O)[O-]	-5.53%	
COc1ccc2ccccc2c1CNCc1ccccn1		79.4 µM (active)
COc1cccc(NC(=O)c2ccc3nc(CCc4ccccc4)oc3c2)c1	0.792%	
Oc1c(C=Nc2cccc3nsnc23)ccc2ccccc12		50.1 µM (active)
CC1CC(c2ccccc2)n2nc(NC(=O)c3cccs3)nc2N1 (stereo unspecified)		79.4 µM (active)
CCOC(=O)c1c(NC(=O)c2ccc(S(=O)(=O)N3CCCC(C)C3)cc2)sc2c1CCN(C(C)C)C2 (stereo unspecified)	1.44%	
CCOC(=O)c1c(NC(C)=O)c2c3c(sc2n1Cc1c(C)cc(C)cc1C)CCCC3	0.347%	
Cn1c(=O)c(C(=O)O)nn(-c2ccccc2)c1=O	-1.4%	

Compound	activity change, negative = inhibition	Potency
COc1cccc(-c2cc(C(=O)Nc3ccc(C)cc3)[nH]n2)c1	-10.2%	
Cc1c(-c2nc(-c3ccc4c(c3)OCO4)no2)nnn1-c1ccc(Br)cc1F	-12.6%	
COc1ccc(CCNC(=O)C(=O)NCC2OCCN2S(=O)(=O)c2ccc(F)cc2)cc1OC (stereo unspecified)	-2.74%	
O=C(CCn1ccc([N+](=O)[O-])n1)Nc1nccs1	-7.33%	
Cc1cccc(CC(=O)N2CC(=O)Nc3ccc(F)cc3C2c2ccccc2)c1 (stereo unspecified)	-14.3%	
COc1ccc(NC(=O)c2sc(N)nc2-c2ccccc2)cc1	-2.58%	
CCC(=O)OCCNc1nc(-c2ccccc2)nc2ccccc12	3.03%	
COc1ccc(CNC(=O)c2cc3cccc(OC)c3oc2=O)cc1	-15.9%	
Cc1cccc(N2CCN(C(=O)/C=C/c3ccco3)CC2)c1C		50.1 µM (active)
CCOc1ccc(-n2c(O)c(/C=N/c3ccnn3Cc3ccncc3)c3ccccc3c2=O)cc1	-19.4%	
O=C(Nc1ccc2nc(SCC(=O)N3CCc4ccccc43)sc2c1)c1ccccc1F	13.1%	
CC(NC(=O)c1cc2c(=O)n3ccccc3nc2n(C(C)C)c1=N)c1ccccc1 (stereo unspecified)	1.9%	
CCOc1cc(C(=O)NCCc2csc3nc(-c4ccc(C)cc4)nn23)cc(OCC)c1OCC	1.07%	
COc1cccc(NC(=O)CN2C(=O)c3ccccc3Sc3ncccc32)c1	-15.8%	
O=c1[nH]c2ccccc2n2c(-c3ccccc3)nnc12		20 µM (active)
O=C(Cc1ccccc1)n1nc(-c2ccccc2)nc1NCc1ccco1	11.8%	
CCOC(=O)c1ccc2c(c1)N(Cc1cccc(OC)c1)C(=O)c1ccccc1S2(=O)=O	4.73%	
O=c1oc2c(CN3CCCCC3)c(O)ccc2c2c1CCCCC2	-12.4%	
O=c1c2ccccc2n(Cc2cccc(Cl)c2)c(=O)n1Cc1ccccc1	-8.19%	
Cc1ccc(-c2noc(CSc3nnc(-c4ccc(Cl)cc4)n3C)n2)cc1	-2.06%	
O=C(O)C1=C[C@H](c2cccs2)C[C@H](OCCCCO)O1		79.4 µM (active)
Cc1ccc(S(=O)(=O)c2c(Nc3cccc(Cl)c3)sc(C(=O)c3ccc4c(c3)OCO4)c2N)cc1	-15.3%	
COc1ccccc1CNS(=O)(=O)c1cc(Br)cc2c1N(C(C)=O)C(C)C2 (stereo unspecified)	-0.972%	
Cc1ccc(C(=O)NC(=S)NCCN2CCOCC2)cc1	-30.4%	
CC(C)(C)c1ccc(S(=O)(=O)Nc2ccc(O)c(Sc3nc4ccccc4s3)c2)cc1	-36.8%	
